SW480 rerep = induces DNA re-replication in SW480 colon adenocarcinoma cells; SW480 DNA re-replication, Hoechst DNA content imaging, 48 h; Potency, µM (titrated, usually from 46.1 µM), for the others: top-dose re-replication activation, most hits filed as activators; 1.8% of 340,000 active; further: % of control where 0% means no effect; nearly all actives have a fitted effect of over 55% in size
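Readout is total intensity of Hoechst-stained nuclei, excited at 405 nm and collected at 500-530 nm. Compound treatment lasted 48 hr at 37 C in 5% CO2 before staining.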
ELG1 DNA repair = inhibitors of ELG1-dependent DNA repair in HEK293T cells; HEK293T ELG1-luciferase reporter, luminescence, 16 h; DNA damage induced by 5-fluorouridine; Potency, µM (top dose mostly 46.1 µM), inactives show at the highest dose activity change, negative = inhibition, most hits filed as inhibitors; 2.3% of 330,000 active; AID 504467; further: on the % scale 0 is the no-effect control and ±100 the full control effect; nearly all actives have a fitted effect of over 55% in size
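HEK293T cells expressing luciferase-tagged ELG1 (2,000/well) received 5-Fluorouridine plus compound or DMSO for 16 hr at 37 °C. Luciferase was read by ONE-Glo luminescence after 30 min at room temperature.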
KB-3-1 tox = KB-3-1 parental cell cytotoxicity; Potency, µM (top dose mostly 46.1 µM), usual class: cytotoxic; KB-3-1 viability, CellTiter-Glo ATP luminescence, 72 h; AID 1347075; 1.4% of 400,000 active; further: on the % scale 0 is the no-effect control and ±100 the full control effect; nearly all actives have a fitted effect of over 60% in size
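Screening of KB-3-1 cells (DMEM, 10% FBS, phenol-red free) ran from lowest to highest compound concentration; after 72 h at 37 °C viability was read luminescently and curves fitted.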
MCF10A rerep = induces DNA re-replication in MCF 10a normal breast cells | MCF 10A DNA re-replication, Hoechst nuclear intensity, 48 h | Potency, µM (series often up to 46.1 µM), inactives show top-dose activity, positive = re-replication, hits mostly activators | 2.9% of 350,000 active; further: % of control where 0% means no effect; nearly all actives have a fitted effect of over 50% in size
KB-V1 cytotox = KB-V1 MDR subline cytotoxicity; KB-V1 MDR cells viability, CellTiter-Glo, 72 h; Potency, µM (titrated, usually from 46.1 µM), usual class: cytotoxic; 3.4% of 400,000 active; AID 1347076; further: on the % scale 0 is the no-effect control and ±100 the full control effect; nearly all actives have a fitted effect of over 60% in size
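In this primary screen, KB-V1 cells overexpressing P-gp are incubated with library compounds (lowest to highest concentration) for 72 h at 37 degrees C before a luminescent ATP viability read.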
Numbers without * were called inactive; i = inactive; u = inconclusive; x = not tested or not shown. Shown are actives, neighbours in structure and some others; about 8.1% of the full set was active somewhere. The call rests on the fitted dose curve; in most records, active means well fitted curve in the direction sought with a large enough effect; inconclusive means small, poorly fitted or top-dose-only effect, or another doubt; inactive means no such curve, though single readings can be large; an effect the other way counts as inactive or inconclusive. Potency means the concentration at half of the fitted maximal effect.

SMILES	SW480 rerep	ELG1 DNA repair	KB-3-1 tox	MCF10A rerep	KB-V1 cytotox
COC(=O)C[C@@H]1CC[C@H](NC(=O)Nc2ccc(F)cc2)[C@@H](CO)O1	x	x	i	x	i
N#Cc1ccc(CSc2nnc(-c3cccs3)n2-c2ccccc2)cc1	5%	21µM*	i	25%	u
COc1ccc(C)cc1NC(=O)CCN1CCN(c2ccccc2)CC1	-5%	-24%	i	6%	i
CC(CCc1ccccc1)NC(=O)c1ccc(NC(=O)c2cccc(Br)c2)cc1 (configuration not stated)	u	-2%	i	18µM*	2.1µM*
Cc1ccc(C)c(N(CC(=O)NC2CCCC2)C(=O)CCC(=O)Nc2cc(C)on2)c1	1%	-8%	i	3%	u
O=C(Nc1nc2cc3c(cc2s1)OCO3)C1=COCCO1	16µM*	u	6.5µM*	u	i
COc1cccc(-c2nc(SCC(=O)NC3CCCC3)c(-c3ccc(F)cc3)[nH]2)c1	x	x	i	x	i
CCN(C(=O)Cn1c(=O)oc2cc(Cl)ccc21)c1cccc(C(F)(F)F)c1	x	x	i	x	u
Cc1cccc(N2CCN(C(=O)Cc3cn(C)c4ccccc34)CC2)c1C	u	u	u	18µM*	18µM*
COc1cc(OC)cc(C(=O)Nc2nc(CC(=O)NCc3ccccc3OC)cs2)c1	3%	u	i	u	16µM*
O=[N+]([O-])c1c(NCCO)cc(N2CCN(Cc3ccc4c(c3)OCO4)CC2)c2nonc12	-4%	21µM*	i	12%	i
O=C(c1ccc(-n2c(SCc3cc(F)ccc3F)nc3ccccc3c2=O)cc1)N1CCOCC1	u	u	u	10%	0.65µM*
CC(=O)c1c(O)c(C)c(O)c2c1OC1=CC(=O)C(C(C)=O)C(=O)[C@@]12C (some centres not stated)	3%	-8%	u	3.7µM*	i
Cc1cccc(N2CCN(S(=O)(=O)c3c(C)nc4scc(C)n4c3=O)CC2)c1C	-24%	26µM*	i	-13%	u
NC(=S)N=Nc1c(O)n(Cc2ccc(F)cc2)c2ccccc12	2%	u	i	u	i
CCOc1cc([N+](=O)[O-])cc(/C=N/NC(=O)c2c(-c3ccccc3)noc2C)c1O	8.2µM*	u	u	15%	u
CCCN1CCN(CCCNC(=O)CN2C(=O)COc3ccc(C(C)(C)C)cc32)CC1	x	x	u	x	i
CN(CC(=O)Nc1ccc(F)c(F)c1F)C(=O)/C=C/c1ccco1	-15%	u	i	-9%	i
O=C(NCCC1CCCCN1S(=O)(=O)c1ccc(Cl)cc1)C(=O)NCc1ccncc1 (configuration not stated)	3%	-17%	i	-39%	i
COCCn1c(-c2ccc3ccccc3c2)nc2c1c(=O)[nH]c(=O)n2CC(C)C	17%	u	i	u	i
Cn1nc(C(C)(C)C)cc1C(=O)NNC(=O)c1cccc(Cl)c1	-20%	7.3µM*	i	0%	i
CCN(CC)C(=O)c1ccc(-c2nnc(Nc3cccc(O)c3)c3ccccc23)cc1	3%	u	i	6%	i
CCCCCCCCCn1ccc(=N)cc1	2%	0.41µM*	0.52µM*	24%	16µM*
COc1ccc2nc(C(F)(F)Cl)c(C#N)c(N)c2c1	u	15%	i	u	i
CCOC(=O)c1c(-c2ccc(-c3ccccc3)cc2)csc1NC(=O)C1C2CCC(O2)C1C(=O)O (configuration not stated)	-1%	-6%	i	9.2µM*	i
SMILES	SW480 rerep	ELG1 DNA repair	KB-3-1 tox	MCF10A rerep	KB-V1 cytotox
CCC[N+](C)(C)c1ccc(/C=C/c2ccnc3ccccc23)cc1	x	x	1.6µM*	x	u
COCCNc1nc2nonc2nc1N(C)Cc1cccc2cnccc12	4.6µM*	2%	i	-2%	i
O=C(/C=C/c1ccc(O)c(O)c1)c1ccccc1O	-3%	u	u	u	u
O=C(CSc1nc2ccccc2nc1Cc1ccccc1F)Nc1cccc(C(F)(F)F)c1	x	x	i	x	i
CCOC(=O)/C(=N\Nc1ccc(OC)cc1)c1csc(Nc2ccccc2)n1	-3%	16µM*	i	u	i
Cc1ccc2nc(SC(C)C(=O)Nc3cccc([N+](=O)[O-])c3)[nH]c2c1 (configuration not stated)	-6%	u	u	3%	4.1µM*
Cc1nn(Cc2ccc(Cl)c(Cl)c2)c(C)c1NC(=O)c1cc(-c2ccco2)on1	u	u	u	u	5.2µM*
Cc1nn(C)c(C)c1S(=O)(=O)N(CC(=O)NCCCOC(C)C)c1ccc(C(C)C)cc1	0%	1%	i	-1%	4.6µM*
C=CCn1c(CNC(=O)c2cccs2)nnc1SCC(=O)c1ccc(Br)cc1	-7%	-5%	i	2%	15µM*
COc1ccc(C)cc1NC(=O)CN1C(=O)c2cccc3cccc1c23	u	-17%	i	15µM*	i
Cn1c(N=Nc2ccccc2)nc2ccccc21	u	u	i	u	8.2µM*
CCOc1ccc2[nH]c(C)cc(=O)c2c1	-4%	0%	i	-8%	u
Cc1ccc(C2NC(=O)c3c(sc(C)c3C)N2)c(O)c1 (configuration not stated)	21µM*	u	i	u	i
COc1ccc2oc(=O)c(C(=O)NCC3CCCO3)cc2c1 (configuration not stated)	-2%	u	i	-6%	i
Cc1ccccc1-n1nc2c(c1NC(=O)c1ccco1)CS(=O)(=O)C2	-7%	4%	i	-1%	i
COc1ccc(/C=C2\SC(N)=NC2=O)cc1	0%	-11%	i	11%	u
O=C(NCc1ccco1)c1cc(-c2ccncc2)nc2ccccc12	4%	u	i	-17%	i
COc1ccc(C(=O)Nc2ccc(Cl)cn2)cc1S(=O)(=O)N1CCCC1	0%	-7%	i	3%	i
CCn1cc(C2=NOC(C(=O)Nc3ccccc3C(=O)OC)C2)c(C)n1 (configuration not stated)	-11%	u	i	-6%	10µM*
O=C(c1ccc(N2CCOCC2)c([N+](=O)[O-])c1)N1CCN(c2ccccc2)CC1	9%	x	i	16%	i
CCOc1ccccc1N(CC(=O)Nc1ccc(OC)cc1OC)S(=O)(=O)c1ccccc1	-15%	16µM*	u	-1%	i
Cc1cccc(N=C2NC(=O)CS2)c1	-5%	8%	i	-5%	u
